# Test results reported in PubChem BioAssay AID540308 (The Scripps Research Institute Molecular Screening Center, 2011).
# In all, about 360,000 compounds went through this assay and about 3,500 (0.97%) were called active. The sample holds actives, similar compounds and a random draw of the others, so the mix is not that of the screen. Values without a mark were called inactive.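 How the source made its calls: active means activation above a per-plate cutoff, the mean activation of sample wells on that plate plus 3 SD (cut at about 8% in these data); inactive means the rest.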
# Biological target: Melanocortin receptor 4 (Homo sapiens) (UniProt P32245)
# Assay: MC4R agonists recruiting beta-arrestin, primary screen, cell-based, luminescence, agonist arm of biased-ligand search (AID 540308)
# Conditions: U2OS MC4R beta-arrestin complementation, at 8.9 µM, stronger effect = higher value, percent of melanotan II response, DMSO zero
# Sequence of Melanocortin receptor 4 (Homo sapiens) (P32245 whole entry, looked up): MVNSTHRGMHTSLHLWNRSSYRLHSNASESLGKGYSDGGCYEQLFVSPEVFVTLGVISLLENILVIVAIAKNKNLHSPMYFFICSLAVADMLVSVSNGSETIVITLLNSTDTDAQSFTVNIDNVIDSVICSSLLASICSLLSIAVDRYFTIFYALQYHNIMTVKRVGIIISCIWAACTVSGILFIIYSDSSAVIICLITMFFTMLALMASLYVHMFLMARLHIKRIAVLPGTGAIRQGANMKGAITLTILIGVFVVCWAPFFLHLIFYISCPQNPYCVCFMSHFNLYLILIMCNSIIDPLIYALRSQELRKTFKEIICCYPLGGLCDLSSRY
row,SMILES,activation
1,Cc1ccc(/C=C(\C#N)C(=O)Nc2cccc3ncccc23)o1,0.31%
2,COc1ccccc1C(=O)OCC(=O)NCCNC(=O)COC(=O)c1ccccc1OC,-1.16%
3,CC1(C(=O)NS(=O)(=O)Cc2cccc(Cl)c2)CCN1C(=O)Cc1ccc(Cl)cc1Cl (centres undefined),1.12%
4,COCCNc1nnc(SCC(=O)NNC(=O)c2ccco2)s1,-0.17%
5,COc1ccccc1N1CCN(C(=O)c2cn(-c3ccccc3)nc2-c2cccnc2)CC1,0.24%
6,O=C(NC(c1ccc(-c2ccccc2)cc1)c1cnccn1)C1CCN(CCOc2ccc(Cl)cc2Cl)CC1 (centres undefined),18% (active)
7,Nc1nnn(CC(=O)N/N=C/c2ccccc2)n1,-0.81%
8,CN(Cc1ccccc1)C(=O)c1ccc(COc2ccccc2)cc1,-0.25%
9,Cc1nc(C(F)(F)F)ccc1C(=O)N1CCC1(C)C(=O)NS(=O)(=O)c1ccccc1Cl (centres undefined),-1.94%
10,COc1ccc(S(=O)(=O)N2CCCCC2c2cc(C(=O)NCc3ccc(F)cc3)no2)cc1 (centres undefined),-0.38%
11,CCn1c(SCC(=O)Nc2cccc(F)c2)nnc1-c1cc2cc(Br)ccc2o1,14.9% (active)
12,COc1cccc(Cn2cc(/C=N/NC(=O)c3cc(O)cc(O)c3)c3ccccc32)c1,-2.32%
13,Cc1nc2nc(SCC(=O)Nc3cccc(F)c3)[nH]c2cc1Br,4.22%
14,C/C(=N\Nc1ccc(Cl)nn1)c1ccccc1O,-0.38%
15,CCc1nnc(NC(=O)CSCc2cc(=O)n3cc(C)sc3n2)s1,-1.4%
16,Cc1ccc([C@H]2C[C@H](O)[C@@H](n3cc(COC(=O)c4ccccc4)nn3)CN2CC2CCCCC2)cc1,1.06%
17,O=C(COC(=O)CNC(=O)c1ccco1)Nc1ccc(F)cc1,-0.58%
18,Cn1nnnc1SCC(=O)Nc1sccc1C(N)=O,0.49%
19,CCN(CC)C(=O)C1CCCN(Cc2cccc(Cl)c2)C1 (centres undefined),-1.07%
20,O=C(Nc1cccc(C(F)(F)F)c1)c1ccc(N2CCNCC2)c([N+](=O)[O-])c1,-2.39%
21,COc1ccccc1NC(=O)Nc1nc(CC(=O)Nc2ccccc2F)cs1,-1.3%
22,OC[C@@H]1CN(Cc2ccc(-c3ccccc3)cc2)C[C@H](n2cnc3c(NC4CCCC4)ncnc32)O1,5.7%
23,O=C(Nc1nnc(Cc2ccc(Cl)cc2)s1)c1ccncc1,-0.7%

row,SMILES,activation
1,CCN(c1ccccc1)S(=O)(=O)c1ccc(NC(=O)C(C)(C)C)cc1,-0.35%
2,CCCOc1ccc(/C=N/NC(=O)C2CC2)c(OCCC)c1,0.66%
3,CCOC(=O)c1[nH]cnc1C(=O)Nc1ccccc1C,1%
4,CC(=O)OC[C@@H]1CN(Cc2ccccc2)C[C@H](n2cnc3c(NCc4ccco4)ncnc32)O1,-2.47%
5,COc1ccc(C(=O)n2nc(-c3ccc(Cl)cc3)nc2N)cc1OC,0.74%
6,COc1ccc(C(=O)N2CCCCC2c2cc(C(=O)Nc3ccc(F)c(Cl)c3)no2)cc1 (centres undefined),2.26%
7,CC(=O)c1ccc(N2CCN(C(=O)CCNC(=O)Cn3ccc4ccccc4c3=O)CC2)cc1,2.35%
8,Cc1ccc(S(=O)(=O)NCCC(=O)Nc2cccc(S(N)(=O)=O)c2)cc1C,-1.36%
9,CC(C)c1ccc2c(c1)c(SC(C)(C)C)c(CC(C)(C)C(=O)O)n2Cc1ccc(Cl)cc1,15.9% (active)
10,CC1(C(=O)NS(=O)(=O)c2ccccc2)CCN1C(=O)c1ccccc1 (centres undefined),-1.65%
11,COc1ccccc1CC1(C)C(=O)Nc2ccc(OC(F)(F)F)cc21 (centres undefined),4.13%
12,N#Cc1nc(-c2cccc3ccccc23)oc1N,-1.15%
13,CCCS(=O)(=O)NC(=O)C1(C)CCCN(C(=O)c2cccs2)C1 (centres undefined),-0.48%
14,COc1ccc(CC(=O)Nc2c(C(N)=O)oc3ccccc23)cc1,-1.72%
15,Cc1ccc2nc(-c3ccncc3)cc(C(=O)Nc3ccc(OC(F)F)cc3)c2c1,13.6% (active)
16,CCCNC(=O)C1(C)CCN1C(=O)Cc1ccc(-c2ccccc2)cc1 (centres undefined),-0.78%
17,CC(C)(C)c1ccc(S(=O)(=O)NC(=O)C2(C)CCN2C(=O)CC2CC2)cc1 (centres undefined),-2.01%
18,Cc1c(C#N)c(NC(=O)c2ccccc2)n(Cc2ccccc2)c1C,1.54%
19,C/C(=N\NC(=O)COc1c(C)cccc1C)c1cccs1,12.1% (active)
20,CN(C)CCCN(C(=O)c1ccc(S(=O)(=O)N2CCCCCC2)cc1)c1nc2ccc(Br)cc2s1,9.74% (active)
21,Cc1[nH]c2ccccc2c1C(=O)COC(=O)c1c(-c2ccccc2)noc1C,-0.48%
22,CC(C)Oc1c(Br)cc(Br)cc1/C=N/NC(N)=S,22.7% (active)
23,COCOc1cccc(CN2CCC(C)(Oc3ccc(SC)cc3)C2)c1 (centres undefined),0.12%

row,SMILES,activation
1,COc1ccc(CCNC(=O)C(Sc2ccccn2)c2ccccc2)cc1OC (centres undefined),-0.76%
2,C/C(=N\OCC(=O)Nc1ccc(Br)cc1)c1cccs1,-4.16%
3,CSc1ncccc1C(=O)Nc1ccc2c(c1)OCO2,-2.93%
4,COc1ccc(N2CCN(C(=O)CCc3nc(-c4ccc(C)cc4)no3)CC2)cc1,-1.45%
5,CCOC(=O)c1c(NC(=S)SC)sc(C(=O)N2CCc3ccccc3C2)c1C,-0.37%
6,CSc1ccc(S(=O)(=O)NCc2ccc(Cl)cc2)cc1,10.2% (active)
7,O=C(Nc1ccc(Cl)cn1)c1ccc2c(c1)OCCO2,0.85%
8,COc1cccc(NC(=S)NC(=O)c2c(Cl)c(C)nn2C)c1,16.6% (active)
9,O=C(N/N=C\c1cccnc1)c1cc(-c2ccccc2)nc2c(Cl)cccc12,-0.85%
10,O=C(CCCN1C(=O)/C(=C\c2ccco2)SC1=S)Nc1cccc2ccccc12,13.9% (active)
11,CC(C)NC(=O)C1(C)CCCCCN1C(=O)c1ccc(-c2ccccc2)cc1 (centres undefined),-1.12%
12,O=C(c1cc(C2CCCCN2S(=O)(=O)c2ccccc2)on1)N1CCOCC1 (centres undefined),0.01%
13,CC1(Cc2cccc(C#N)c2)C(=O)Nc2ccc(-c3cccc(C(F)(F)F)c3)cc21 (centres undefined),1.34%
14,CC(C)c1ccc(Nc2nnc(SCC(=O)c3nnc(-c4ccccc4)o3)s2)cc1,-0.71%
15,N#Cc1cccc(NC(=O)c2cc(C3CCCCN3C(=O)CCc3ccccc3)on2)c1 (centres undefined),-1.43%
16,CCCCc1ccc(S(=O)(=O)NC(=O)C2(C)CCN2C(=O)c2ccccc2)cc1 (centres undefined),0.97%
17,COc1cc(F)ccc1-c1cc(C(=O)NCC2CCCCC2)[nH]n1,1.24%
18,CC(=O)Nc1ccc(NC(=O)c2sc3nc4c(c(-c5ccc(C)cc5)c3c2N)CCC4)cc1,11.7% (active)
19,Cc1ccc(CCC(=O)Nc2ncc(Cc3cc(Cl)ccc3Cl)s2)o1,10.3% (active)
20,CC12CCC(=O)C=C1CCC1C2C(O)CC2(C)C1CCC2(O)C(O)CO (centres undefined),-0.23%
21,CN(CC(=O)Nc1ccc(Cl)cc1)C(=O)c1ccc(COc2ccccc2)cc1,23.3% (active)
22,COc1cc(Cn2c3ccc(NC(=O)CC(C)c4ccccc4)cc3c(=O)n2C)ccc1F (centres undefined),1.46%
23,COc1cc(SC)ccc1C(=O)Nc1nc(C)cs1,-0.94%

row,SMILES,activation
1,Cc1ccc(S(=O)(=O)N2CCC(C(=O)OCC(=O)N(C)c3ccccc3)CC2)cc1C,-3.84%
2,CNc1cncc(-c2ccc(NS(C)(=O)=O)cc2)n1,-1.66%
3,C[C@H]([C@@H](O)[C@@H](O)[C@@H](C)C(C)(C)C)[C@H]1CC[C@H]2C3CC[C@H]4C[C@H](OS(=O)(=O)O)[C@@H](OS(=O)(=O)O)C[C@]4(C)[C@H]3CC[C@]12C (some centres undefined),0.15%
4,Cc1ccc(-n2c(C)cc(/C=C(\C#N)C(=O)NCC3CCCO3)c2C)cc1 (centres undefined),-2.19%
5,O=C(CSc1nc2ccccc2c(=O)n1Cc1ccc(F)cc1)NCC1CCCO1 (centres undefined),-0.86%
6,O=C(COc1ccc(S(=O)(=O)N2CCCC2)cc1[N+](=O)[O-])N1CCCCC1,-1.25%
7,COc1ccc(Nc2cc(=O)oc3ccccc23)cc1,-0.49%
8,O=C(CCc1ccccc1Cl)Nc1ccc(S(=O)(=O)Nc2nccs2)cc1,-1.67%
9,CNC(=S)N/N=C/c1ccc(OCc2ccccc2)c(Br)c1,8.56% (active)
10,CCCS(=O)(=O)NC(=O)C1(C)CCN(C(=O)c2sccc2C)C1 (centres undefined),-0.75%
11,Cc1ccsc1/C=N/Nc1ccc(Cl)nn1,12.3% (active)
12,CCSc1nnc(-c2cc3c(s2)-c2ccccc2CC3)o1,-0.34%
13,COc1cc(C(=O)OC(C)C(=O)NCC2CCCCC2)cc(NC(=O)c2ccco2)c1OC (centres undefined),13.3% (active)
14,CC(C)(C)CC(=O)Nc1nc(C(N)Cc2ccc(C(F)(F)F)cc2)cs1 (centres undefined),9.49% (active)
15,O=C(O)c1ccccc1-c1cccc2nncn12,1.15%
16,Cc1ccc2nc(-c3ccc(SCC(=O)Nc4cc(C)on4)nc3)[nH]c2c1,-0.33%
17,CC(C)(C)c1nnc2sc(SCC(O)=C(C#N)c3nc4ccccc4[nH]3)nn2c1=O,-0.79%
18,CCOC(=O)CNC(=O)/C=C/c1c(Cl)cccc1Cl,-0.83%
19,CCc1ccc2c(c1)cc(CN(C(=S)Nc1ccccc1Cl)C1CC1)c1nnnn12,12.6% (active)
20,OCCN1CCN(c2ncnc3c2ncn3[C@H]2CN(Cc3ccco3)C[C@@H](CO)O2)CC1,-0.69%
